Most compounds without a hit are left out; they make up all but 13% or so of the library.
Pf growth 48h = inhibits P. falciparum growth in the first generation, 48 h; P. falciparum luciferase growth in erythrocytes, 48 h; 310,000 tested, 5.9% active; Potency, µM (highest dose often 28.7 µM), without a hit: at the top dose activity change, negative = inhibition, hits mostly inhibitors; further: potency means the concentration at half of the fitted maximal effect
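Luciferase-expressing P. falciparum in infected erythrocytes (2% hematocrit, 0.1% parasitemia final) in RPMI 1640/0.5% Albumax were exposed to compound for 48 hours at 37 C, 5% CO2; growth read as luminescence.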
HCV inhibitor = HCV inhibition; Huh7.5.1 HCVcc-Cre infection, luciferase reporter, 44 h; Potency, µM (series often up to 41.8 µM), without a hit: at the highest dose activity change, negative = inhibition, actives largely listed as inhibitors; 340,000 tested, 3.4% active; further: potency means the concentration at half of the fitted maximal effect
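Antiviral activity was scored by luciferase reporter output from cells infected with HCVcc-Cre (~0.5 moi) in presence of compound, 44 h infection period, cells seeded 1,000/well 4 h prior.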
Pf growth 96h = inhibits malaria parasite growth, 96 h | P. falciparum luciferase reporter growth, 96 h | Potency, µM (highest dose often 28.7 µM), for the others: at the top dose activity change, negative = inhibition, actives largely listed as inhibitors | 320,000 tested, 6.9% active | AID 504834; further: potency means the concentration at half of the fitted maximal effect
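96 h incubation, 37 C, 5% CO2, of luciferase-reporter P. falciparum-infected RBCs (2% hematocrit, 0.05% parasitemia final) with test compounds; endpoint luminescence.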
HCMV inh = inhibitors of human cytomegalovirus; HFF cells, HCMV-luciferase reporter, 72 h; active compounds read low; activity change, negative = inhibition, % at 57.5 µM; 410,000 tested, 4.5% active; AID 1259415; in the data active means activity change below about -60%; inconclusive means no clear call, values can overlap the other calls; inactive means above about -39%
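Compounds were evaluated in HFFs infected with an HCMV luciferase reporter virus (MOI 1 PFU/cell). Luciferase in lysates collected 72 h post infection served as the replication measure.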
Starred values were filed as active, the others as inactive; ? = inconclusive; / = not tested or not shown; + = active, no number; ! = a repeat was not active; [ ] = another dose, or the depositor's remark. Unless noted, the call rests on the fitted dose curve; in most records, active means well fitted inhibition curve with a large enough effect; inconclusive means small, poorly fitted or top-dose-only effect, or another doubt; inactive means no such curve, though single readings can be large or run the other way. On the % scale 0 is the no-effect control and ±100 the full control effect.

SMILES	Pf growth 48h	HCV inhibitor	Pf growth 96h	HCMV inh
CCOc1ccccc1NC(=O)Nc1ccncc1	3.3µM*	?	15%	-8
Cc1cc(=O)n2c3ccccc3n(CC(O)CN3CCC(C)CC3)c2c1C#N (stereo not drawn)	?	?	?	-32
Cc1ccc(-c2ccc(CN3C(CC(C)C)C(=O)N(Cc4cn(Cc5ccco5)nn4)CCS3(=O)=O)cc2)cc1 (stereo not drawn)	/	/	/	-7
COc1ccccc1NC(=O)CSc1oc(-c2ccc(F)cc2)nc1S(=O)(=O)c1ccc(Br)cc1	/	/	/	1
Cc1ccc(C)n1-n1cnc2sc3c(c2c1=O)CCCCC3	/	-1%	?	4
Cc1cc(C)n(-c2nc3ccccc3c(=O)n2OCC(=O)OCc2ccccc2)n1	1.5µM*	?	?	?
COc1ccccc1N1CCN(C(=O)c2ccc(CSc3ccccc3)cc2)CC1	-26%	-15%	6%	-92*
O=C(CSc1nnc2scc(-c3ccccc3)n12)Nc1nsc(-c2ccccc2)n1	-30%	11µM*!	-29%	?
Cc1cccc(NC(=O)CCCCCn2c(=O)[nH]c3ccsc3c2=O)c1	/	/	/	30
CC(C)Sc1nc2c(c(=O)n(C)c(=O)n2C)n1Cc1ccc(Cl)cc1	?	10µM*	?	-35
O=C(CCC(=O)c1ccc(F)cc1)Nc1ccc(Cl)cc1	/	/	/	20
CCc1ccc(NC(=O)c2cccc(N3CCCS3(=O)=O)c2)cc1	/	/	/	14
COc1ccc(-c2noc(CSc3nc(N)cc(=O)[nH]3)n2)cc1OC	/	/	/	71
CCOc1ccc(NC(=O)CCS(=O)(=O)c2ccc3c(c2)n(C)c(=O)c(=O)n3C)cc1	/	/	/	-17
CC(Sc1nc(C(C)(C)C)cc(-c2ccccc2)c1C#N)C(=O)Nc1ccccc1 (stereo not drawn)	0%	-25%	?	-64*
O=S(=O)(c1ccc(S(=O)(=O)N(Cc2ccc(F)cc2)C2CCCC2)cc1)N1CCCC1	13µM*	17%	/	-38
NC1=NC[C@@H](Cc2ccc(O)cc2)N1CCc1cc(C(F)(F)F)cc(C(F)(F)F)c1	5.9µM*	26%	3.3µM*	64
O=C(CCCl)N1c2ccccc2C=Cc2ccccc21	/	?	/	-71*
NC(=S)n1[nH]c(-c2ccc([N+](=O)[O-])cc2)c(N=Nc2cccc(Cl)c2)c1=O	?	13µM*	25%	-101*
CCCNC(=O)c1ccc(COc2ccc(CCC)cc2OC)o1	16%[0.00184 µM]	?	-11%	-62*
Cc1nc(N2CCCC2)ncc1C(=O)N1CCN(c2ccc(Cl)cc2)CC1	/	/	/	2
CCCC(=O)Nc1nnc(SCC(=O)N2C(C)CCCC2C)s1 (stereo not drawn)	?	7%	?	14
CC(C)Cc1nnc(NC(=O)CCC(=O)N2CCN(Cc3ccc(F)cc3)CC2)s1	11%	22µM*	?	-29
Cc1ccc(CS(=O)(=O)Cc2ccc(C(=O)NCc3cccs3)o2)cc1	-17%	-4%	?	-89*
CCC(Oc1ccccc1)C(=O)Nc1ccccc1OCc1cc(=O)n2ccccc2n1 (stereo not drawn)	/	/	/	-27
SMILES	Pf growth 48h	HCV inhibitor	Pf growth 96h	HCMV inh
O=C(O)c1ccccc1NC(c1ccccc1)c1ccc2cccnc2c1O (stereo not drawn)	/	?	/	-31
CCCCOc1ccc(C(=O)NCc2cn3cccc(C)c3n2)cc1	/	/	/	8
CCOC(=O)Cc1csc(NC(=O)CSc2ncnc3c2cnn3-c2ccccc2Cl)n1	7.4µM*	?	/	-17
O=c1c2oc3ccccc3c2n(Cc2ccc(Cl)cc2)c(=O)n1Cc1ccccc1	/	/	/	-3
O=C(Cc1ccccc1)N/N=C/c1ccc[nH]1	-15%	9%	-4%	?
CCCN1CCN(CCCNC(=O)c2cc3c(s2)-c2ccccc2OC3)CC1	?	10µM*	?	-23
O=C(Cc1ccccc1)N(Cc1cccnc1)c1nc2ccc(F)cc2s1	/	/	/	29
O=C(Cc1cccs1)Nc1nc(-c2ccccc2)cs1	/	?	19%	-37
COc1ccccc1N1CCN(C(=O)c2cnc(N3CCOCC3)c3ccccc23)CC1	/	/	/	-11
